SMILES strings stand for the structures. Screen size: about 39,000 compounds; about 1,500 (3.8%) were called active. Shown is part of a subset that was picked to be rich in actives.

For the assay, the system named is HSkMC (human skeletal muscle cells). The assay is described as follows: cytotoxicity call (relative viability < 0.9). The conditions noted are these: 10 µM.
For `N#CC1(C#N)[C@H](c2ccccc2)[C@@H]1C(N)=O`, the cytotoxicity call is “inactive”.

As for `C[C@@H]1CCCCO[C@@H](CN(C)Cc2ccc3c(c2)OCO3)[C@H](C)CN([C@@H](C)CO)C(=O)c2cc(NC(=O)Nc3ccc(C(F)(F)F)cc3)ccc2O1`, the cytotoxicity call was “active”. As for `C[C@@H]1CN([C@H](C)CO)C(=O)c2cc(NC(=O)Nc3ccc4c(c3)OCO4)ccc2O[C@@H](C)CCCCO[C@@H]1CN(C)Cc1ccc(Cl)c(Cl)c1`, the cytotoxicity call was “inactive”. The entry for `O=C(c1ccccc1O)N1CCOCC1` is “inactive”; for `COC1C(C(=O)O)OC(C)C(O)C1O.COC1OC(C(=O)O)C(O)C(O)C1O` (configuration not stated) [ALGINIC ACID [Mol Wt ~200,000; monomers shown] ] it is “inactive”; for `COc1ccc2c3c([nH]c2c1)[C@@H](CO)N(Cc1ccc(cc1)Cl)C[C@]13CN(CCc2ccccc2)C1` it is “active”. For the compound `O=C(O)c1ccc(C(=O)O)nc1`, the cytotoxicity call is “inactive”.

For the compound `COc1ccc(S(=O)(=O)N(C)C[C@H]2Oc3ccc(N(C)C)cc3CC(=O)N([C@@H](C)CO)C[C@@H]2C)cc1`, the cytotoxicity call is “inactive”. The entry for `C[C@H](CO)N1C[C@H](C)[C@H](CN(C)Cc2ccc(C(=O)Nc3ccccc3N)cc2)Oc2ccc(NC(=O)Cc3cn(C)c4ccccc34)cc2CC1=O` is “active”; for `COc1cc(OC)c(S(=O)(=O)N(C)Cc2ccccc2)cc1S(=O)(=O)N(C)Cc1ccccc1` it is “inactive”. Take `C[C@H](CO)N1C[C@H](C)[C@H](CN(C)C(=O)c2ccncc2)OCCCC[C@H](C)Oc2ccc(NS(=O)(=O)c3cn(C)cn3)cc2C1=O`: the cytotoxicity call is “inactive”. Turning to `C[C@@H]1CN([C@@H](C)CO)C(=O)c2cccc(NC(=O)CCCCCC(=O)Nc3ccccc3N)c2O[C@@H]1CN(C)Cc1ccccc1`, the cytotoxicity call was “inactive”. Turning to `C[C@H](CO)N1C[C@H](C)[C@H](CN(C)S(=O)(=O)c2cccs2)Oc2ccc(NS(=O)(=O)c3cccs3)cc2C1=O`, the cytotoxicity call was “inactive”. The entry for `C[C@H]1CN([C@@H](C)CO)C(=O)c2cccc(NC(=O)Nc3ccc(C(F)(F)F)cc3)c2O[C@H]1CN(C)S(=O)(=O)c1ccc(F)cc1` is “inactive”; for `COC(=O)C12CC3(C(=O)OC)CC(C(=O)OC)(CC(C(=O)OC)(C1)C3=O)C2=O` it is “inactive”. In the case of `N[C@@H](CC(=O)O)c1cccc([N+](=O)[O-])c1`, the cytotoxicity call is “inactive”. On to `C=CC(=O)Nc1cccc(C)c1Nc1ncc2cc(-c3c(Cl)c(OC)cc(OC)c3Cl)ccc2n1`, for which the cytotoxicity call is “inactive”. On to `COCC#Cc1cnc2c(c1)C(=O)N([C@H](C)CO)C[C@H](C)[C@@H](CN(C)C(=O)Nc1ccccc1OC)O2`, for which the cytotoxicity call was “inactive”.

On to `CCCNc1nc(=O)c(C)n[nH]1`, for which the cytotoxicity call is “inactive”.

`COc1cc(C=CC(=O)N2CCC=CC2=O)cc(OC)c1OC`: the cytotoxicity call is “active”. On to `CCCNC(=O)Nc1ccc2c(c1)C(=O)N(C)C[C@@H](OC)[C@H](C)CN(Cc1ccc(-c3ccccn3)cc1)[C@H](C)CO2`, for which the cytotoxicity call was “inactive”. `COc1ccc2c3c([nH]c2c1)[C@H](CO)N(C[C@]13CN(Cc2cc(on2)-c2ccccc2)C1)C(=O)Nc1ccc(cc1)F`: the cytotoxicity call is “active”. As for `C[C@H](CO)N1C[C@H](C)[C@@H](CN(C)C(=O)Nc2cccc3ccccc23)Oc2ccc(NC(=O)Nc3ccccc3)cc2CC1=O`, the cytotoxicity call was “active”. Regarding `Cc1ccc(S(=O)(=O)N[C@H]2C=C[C@H](CC(=O)NCCN3CCCCC3)O[C@@H]2CO)cc1`, the cytotoxicity call is “inactive”.

For `C[C@@H]1CN([C@@H](C)CO)S(=O)(=O)c2ccc(C#C[C@@H](C)O)cc2O[C@@H]1CN(C)C(=O)c1ccncc1`, the cytotoxicity call was “inactive”. For the compound `C[C@@H]1CCCCO[C@H](CN(C)S(=O)(=O)c2cccs2)[C@@H](C)CN([C@H](C)CO)C(=O)c2cc(NC(=O)C3CCCCC3)ccc2O1`, the cytotoxicity call is “inactive”. Turning to `CC(C)NC(=O)Nc1ccc2c(c1)C(=O)N([C@@H](C)CO)C[C@H](C)[C@@H](CN(C)Cc1ccc(Cl)c(Cl)c1)OCCCC[C@@H](C)O2`, the cytotoxicity call is “inactive”.

On to `C[C@H]1CN([C@@H](C)CO)C(=O)c2cc(NC(=O)Nc3ccc(F)cc3)ccc2O[C@H]1CN(C)Cc1ccc(-c2ccccc2)cc1`, for which the cytotoxicity call was “inactive”. With `Cc1ccc(S(=O)(=O)N(C)C[C@@H]2OCCCC[C@@H](C)Oc3ccc(NC(=O)CCC(F)(F)F)cc3C(=O)N([C@@H](C)CO)C[C@H]2C)cc1`, the cytotoxicity call was “inactive”. Consider `C[C@@H]1CN([C@@H](C)CO)C(=O)c2cc(NC(=O)Cc3ccccc3)ccc2O[C@H]1CN(C)S(=O)(=O)c1cccs1`, for which the cytotoxicity call was “inactive”. Consider `C[C@@H]1CN([C@@H](C)CO)C(=O)c2c(c3ccccc3n2C)-c2ccccc2CO[C@H]1CN(C)Cc1ccccc1C(F)(F)F`, for which the cytotoxicity call is “active”. Turning to `COc1ccc2c3c(n(c2c1)C)[C@H](CO)N(CC1CCOCC1)C[C@]13CCN(CC1)C(=O)c1cnccn1`, the cytotoxicity call is “inactive”.

On to `COc1ccc(NC(=O)N(C)C[C@H]2OCCCC[C@@H](C)Oc3ccc(NC(=O)c4ccccc4)cc3C(=O)N([C@H](C)CO)C[C@@H]2C)cc1`, for which the cytotoxicity call was “inactive”. With `C[C@@H]1CN([C@@H](C)CO)C(=O)Cc2cc(NC(=O)CCCN(C)C)ccc2O[C@H]1CN(C)S(=O)(=O)c1ccccc1`, the cytotoxicity call is “inactive”. As for `C[C@@H]1CN([C@H](C)CO)C(=O)Cc2cc(NS(=O)(=O)c3ccc(Cl)cc3)ccc2O[C@H]1CN(C)Cc1ccc(C(F)(F)F)cc1`, the cytotoxicity call is “active”.

Regarding `Cc1noc(C)c1S(=O)(=O)Nc1ccc2c(c1)C(=O)N([C@@H](C)CO)C[C@@H](C)[C@@H](CN(C)Cc1ccc(C(F)(F)F)cc1)OCCCC[C@@H](C)O2`, the cytotoxicity call was “inactive”.

In the case of `C[C@H](CO)N1C[C@H](C)[C@@H](CN(C)C(=O)Nc2ccc3c(c2)OCO3)Oc2ccc(NC(=O)CCN3CCOCC3)cc2C1=O`, the cytotoxicity call was “inactive”.

Regarding `COc1ccc(NC(=O)N2C[C@H](O)COC[C@@H]3O[C@H](CC(=O)NCc4ccccc4OC)CC[C@H]32)cc1`, the cytotoxicity call was “inactive”. In the case of `C[C@@H]1CN([C@H](C)CO)C(=O)c2cc(NC(=O)Nc3ccc(C(F)(F)F)cc3)ccc2O[C@H]1CN(C)Cc1ccccc1`, the cytotoxicity call is “active”. With `C[C@H]1CN([C@@H](C)CO)C(=O)c2cc(NC(=O)NC3CCCCC3)ccc2O[C@H]1CN(C)S(=O)(=O)c1cn(C)cn1`, the cytotoxicity call is “inactive”.

With `C[C@@H]1CN([C@@H](C)CO)C(=O)c2cccc(NS(=O)(=O)c3cn(C)cn3)c2O[C@H]1CN(C)S(=O)(=O)c1ccc(Cl)cc1`, the cytotoxicity call is “inactive”.

On to `Oc1cccc2ccccc12`, for which the cytotoxicity call was “active”.
